# The list is not random: actives were taken first. Their share in the collection is about 2.6%.
# TWEAK-Fn14 inh – TWEAK-Fn14 signaling inhibition | AID 1159606 | 360,000 tested, 2% active | inhibition, % at 10 µM | TWEAK-stimulated Fn14 reporter cells, luciferase luminescence, 8 h; in the data active = inhibition above about 50%
# TROY NFkB inh – inhibitors of TROY-dependent NF-kB signaling. Q293 LMP1-TROYcd NF-kB luciferase reporter, 4 h. inhibition, % at 10 µM. 360,000 tested, 0.98% active;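 active = compounds whose plate-normalised and pattern-corrected inhibition of the luciferase reporter signal at the single screening dose is 50% or more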
# LMP1 NFkB inh – inhibitors of Epstein-Barr LMP1-induced NF-kappaB reporter; 350,000 tested, 0.69% active; AID 504558; LMP1-induced NF-kappaB luciferase reporter cells, luminescence; inhibition, % at 12.5 µM; in the data active = inhibition above about 41%; inconclusive = no clear call, values can overlap the other calls;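 also: 0% = neutral control wells and 100% = reference inhibitor control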
# LGR2 antag – Drosophila LGR2 receptor signaling inhibition; 380,000 tested, 0.35% active; inhibition, % at 9.99 µM; HEK293 LGR2, CRE-luciferase, bursicon-stimulated, 4 h;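 active = drop in luminescence signal, shown as inhibition above about 50% in the replicate tests, limit read from the data, passing the limit was not always enough; inconclusive = probably only some replicates passing the limit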;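 also: agonist challenge used bursicon conditioned medium at about half maximal strength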
# EWS-Fli block – blocks EWS/Fli oncoprotein-driven transcription; A673 NR0B1-luciferase reporter, viability-normalised; inhibition, % at 12.6 µM; 350,000 tested, 0.67% active; AID 651661;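 active = mean inhibition of at least 50% after viability correction, with every replicate also passing that limit; inconclusive = mean reaches 50% but only one of two replicates passes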;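 also: firefly luciferase signal divided by Alamar Blue viability fluorescence both relative to DMSO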
# The depositor's hits bear a star; ? = inconclusive; · = not tested or not shown; ! = not confirmed by another sample.
SMILES,TWEAK-Fn14 inh,TROY NFkB inh,LMP1 NFkB inh,LGR2 antag,EWS-Fli block
CCC(C)NC(=O)Nc1ccc(Br)cc1 (stereo not drawn),-7,-27,-5,-4,-44
O=[N+]([O-])c1ccc(-c2nc3ccc([N+](=O)[O-])cc3[nH]2)cc1,-49,9,-13,·,·
COc1ccccc1-c1ccc(C2[C@@H]3CN(S(=O)(=O)c4ccccc4)C[C@H]2N3)cc1 (stereo partly drawn),·,·,·,-15,53*
FC(F)(F)c1nnc2c(Sc3ccc(Cl)cc3)nc3ccccc3n12,61*,-52,-50,·,·
CC(C)NC(=O)N1CC(=O)N2[C@H](C1)[C@@H](c1ccc(C#CCN(C)C)cc1)[C@@H]2CO,·,·,·,-18,-7
CN(C)C(=O)C[C@@H]1C=C[C@@H](NC(=O)NC2CCCCC2)[C@@H](CO)O1,·,·,·,6,-3
C/C=C/c1cnc2c(c1)C(=O)N([C@H](C)CO)C[C@@H](C)[C@H](CN(C)C(=O)NCCC)O2,·,·,·,-17,-2
Cc1ccsc1/C=C1\CCc2ccccc2C1=O,82*,35,17,·,·
O=C(O)c1cc(-c2ccc(/C=C3/SC(=S)N(Cc4ccccc4)C3=O)o2)ccc1Cl,34,52*,8,?,-11
O=c1nc2s/c(=C\c3ccc(-c4ccccc4[N+](=O)[O-])o3)c(=O)n2nc1-c1ccccc1,57*,42,-2,15,8
COc1cc(NC(C)CCCN)c2ncccc2c1 (stereo not drawn),86*,-4,-13,·,8
COC(=O)c1c(C)[nH]c(C(=O)C(C)OC(=O)C2CC(=O)N(c3ccc(C)cc3)C2)c1C (stereo not drawn),24,54*,10,-49,3
C/C(=N\Nc1nc2ccccc2[nH]1)c1ccccn1,5,25,93*,23,22
Cc1ccc2nc(-c3ccc(NC(=S)NC4CC(C)(C)NC(C)(C)C4)cc3)sc2c1,27,-5,-78,62*,15
COc1ccc(Cl)c(Cn2c(NCc3ccco3)nc3c2c(=O)n(C)c(=O)n3C)c1,16,15,56*,23,·
COc1ccc(-c2nn(Cc3ccccc3)cc2C(=O)N2CCN(c3ccccn3)CC2)cc1OC,-11,4,-3,-13,5
CCC(=O)NNC(=O)Cc1c(C)n(C(=O)c2ccc(Cl)cc2)c2ccc(OC)cc12,56*,-11,-5,16,9
O=C(C[C@H]1CC[C@H]2[C@@H](COC[C@@H](O)CN2S(=O)(=O)c2ccccc2)O1)N1CCOCC1,·,·,·,-8,-10
COc1ccc(Nc2cccc3ccccc23)cc1,104*,82*,-29,-30,-61
C[C@H](CO)N1C[C@H](C)[C@@H](CN(C)S(=O)(=O)c2ccc(Cl)cc2)OCCCC[C@H](C)Oc2ccc(NC(=O)Cc3ccccc3)cc2C1=O,·,·,·,-1,14
CC(C)CC(=O)NC(c1cccs1)c1ccc2cccnc2c1O (stereo not drawn),-23,24,37,·,·
CC(=O)Nc1c(C(=O)N2CCCCCC2)cnn1-c1ccccc1,-1,-11,79*,9,·
O=C(NCCc1ccc(Cl)cc1)c1ccc(S(=O)(=O)N2CCCC2)cc1,-5,-3,-11,-10,7
Cc1cc(C(=O)N/N=C/c2sc(N3CCOCC3)nc2-c2ccccc2)c(C)o1,6,2,41*,-5,4
Cc1ccc(/C=C2/SC(=S)N(c3ccc(S(=O)(=O)Nc4nccs4)cc3)C2=O)cc1,64*,61*,67*,30,2
SMILES,TWEAK-Fn14 inh,TROY NFkB inh,LMP1 NFkB inh,LGR2 antag,EWS-Fli block
COc1ccc(Oc2cn[nH]c2-c2ccc(O)cc2O)cc1,13,·,4,·,·
O=C(Nc1nc(-c2ccccn2)cs1)c1ccc(Cl)s1,-31,-59,73*,-9,3
C[C@H]1CN([C@@H](C)CO)C(=O)Cc2cc(NC(=O)Cc3ccccc3)ccc2O[C@H]1CN(C)Cc1ccc(C(F)(F)F)cc1,·,·,·,-24,·
CCC(=O)N1CC(=O)N2[C@H](CO)[C@H](c3ccc(C#CC4CCCCC4)cc3)[C@@H]2C1,·,·,·,-15,0
N/C(=N\OC(=O)COc1ccc(Cl)cc1Cl)c1ccccn1,56*,26,4,?,15
CC=Cc1ccc2n(c1=O)C[C@@H]1[C@@H](CO)[C@H](C(=O)Nc3ccc(-c4ccccc4)cc3)[C@H]2N1C(=O)CC (mixture of isomers),·,·,·,7,8
CO[C@H]1CN(C)C(=O)c2ccc(NC(=O)c3cnccn3)cc2OC[C@H](C)N(CCc2ccccc2)C[C@H]1C,·,·,·,4,1
CC(NC(=O)Nc1nnc(C(F)(F)F)s1)(C(F)(F)F)C(F)(F)F,30,55*,44*,·,·
CCN1CCN(Cc2ccc(NC(=O)c3ccc(C)c(NC(=O)C(=O)c4c[nH]c5ccccc45)c3)cc2C(F)(F)F)CC1,-93,-24,43*!,19,59*!
O=C(OCc1ccccc1)c1ccc(NCc2cc(O)ccc2O)cc1,107*,58*,-36,54*,62*
O=C(NCCn1cc(SCc2ccc(F)cc2)c2ccccc21)c1c(F)cccc1F,38,27,1,18,-14
O=C(Nc1nc2ccc(F)cc2s1)c1cccc(S(=O)(=O)N2CCc3ccccc32)c1,57*,33,8,3,-8
O=C(Nc1ccc(S(=O)(=O)N2CCCCC2)cc1)c1ccc(CN2CCOCC2)cc1,68*,53*,5,·,·
CCCNC(=O)N1CC2(CN(C(=O)c3cccc(F)c3)C2)c2c([nH]c3cc(OC)ccc23)[C@H]1CO,·,·,·,-14,-2
Cn1c(Sc2ccc(Cl)cc2)c(C=O)c2ccccc21,80*,55*,22,·,·
O=C(C[C@H]1CC[C@H]2[C@@H](COC[C@@H](O)CN2Cc2ccc(F)cc2)O1)NCc1ccccc1Cl,·,·,·,15,4
CC(C)(Sc1ccc(CCN(CCCCC2CCCCC2)C(=O)NC2CCCCC2)cc1)C(=O)O,-37,51*,-1,5,5
Cc1ccc(-c2noc(-c3cccs3)n2)cc1,22,-22,-29,70*,-9
O=C(Nc1cc(-c2ccccc2)nn1C1CCCCC1)c1ccc(Cl)cc1,14,54*,-4,26,17
COc1ccc(/C=N/N=C/c2ccc(OC)c(OC)c2)cc1OC,-13,-7,44*,·,·
COc1cccc(NC(=O)N(C)C[C@H]2Oc3cc(-c4ccccc4F)ccc3S(=O)(=O)N([C@H](C)CO)C[C@@H]2C)c1,·,·,·,-14,17
CN(C)C(=O)C[C@@H]1CC[C@H]2[C@H](COc3ccc(NC(=O)C4CCCC4)cc3C(=O)N2C)O1,·,·,·,-18,-2
Cn1nnnc1Sc1ccc([N+](=O)[O-])cc1Cl,13,20,-5,-8,4
COc1ccc(NC(=O)/C=C/c2cc(Br)ccc2OC)cc1,26,7,2,·,·
Cc1ccc2sc(N(CCCN(C)C)C(=O)CCS(=O)(=O)c3ccccc3)nc2c1C,63*,-22,8,5,·
Cn1c(=O)c2c(nc(N/N=C/c3ccncc3)n2Cc2ccccc2)n(C)c1=O,20,11,0,10,13
CCNC(=O)[C@H]1[C@H](CO)[C@H]2Cn3c(ccc(-c4ccccc4)c3=O)[C@H]2N1Cc1cccnc1,·,·,·,0,-3
O=C(CCl)N(c1ccccc1)c1c[nH]c2ccccc12,69*,3,?,·,·
